# Assay results from PubChem BioAssay (NCATS).
# Results filed as inconclusive are left out. A call without a number means that no potency is given here. Activity calls are given as the source filed them. The call rests on the fitted dose curve; in most records, active means well fitted cell-killing curve with a large enough effect; inconclusive means small, poorly fitted or top-dose-only effect, or effect the other way; inactive means no such curve, though single readings can be large or run the other way.
# Experiment: qHTS of pediatric cancer cell lines to identify multiple opportunities for drug repurposing: Confirmatory screen for Rh30 cells (AID 1347126); further: nearly all actives have a fitted effect of over 55% in size
# Conditions: Rh30 rhabdomyosarcoma cell viability; series mostly up to 45.9 µM
# Excerpt: Drug repurposing or repositioning has been offered as a strategy for drug development in oncology programs. This approach has special potential for childhood cancers and other rare or orphan diseases, where the expected return on new drug development has been a disincentive to pharmaceuticals.
# In this project we exploit the poly-pharmacology of drugs to discover new indications via phenotypic screening of a panel of 19 well-characterized cell lines derived from solid tumors seen in children and adolescents. The goal is to identify approved drugs with previously unrecognized anticancer properties that has the potential to reveal new mechanisms and biological processes involved in carcinogenesis or drug resistance. We employed a titration-based paradigm (quantitative high-throughput screening or qHTS), where all compounds were tested at multiple concentrations for their effect on cell viability. Concentration-response curves (CRCs) were derived directly from the primary screen, and both potency and efficacy values were used to identify compounds with robust bioactivity profiles. We screened the NIH Chemical Genomics Center (NCGC) Pharmaceutical Collection (NPC) and Mechanism Interrogation Plate (MIPE) small molecule collections of approved and investigational compounds against these cell lines; and measured metabolically active cells after 48 hours of compound treatment as a proxy for cell viability.
# Assay Submitter: Nathalia J. Martinez, National Center for Advancing Translational Sciences, National Institutes of Health, Rockville, MD, USA; email: natalia.martinez@nih.gov
# [1] Shen, M et al. Quantitative high-throughput phenotypic screening of pediatric cancer cell lines identifies multiple opportunities for drug repurposing. Oncotarget 2017 Dec 19;9(4):4758-4772. PMID 29435139.
# The cells were obtained from University of North Carolina (UNC), Pediatric Preclinical Testing Program (PPT), and Coriell Institute (CI).
# qHTS cell viability assay:
# Cells were assayed in growth media at a density of 500-1,000 cells/well. Five microliters of cells were dispensed into 1,536-well, white, solid-bottom, TC-treated plates (Greiner Bio One) using a multidrop dispenser and incubated at 37 degrees C, 5% CO2, under a humidified atmosphere for 5 hours. Twenty-three nanoliters of compounds and controls (neutral control DMSO or positive control bortezomib at final concentration of 2.3 µM) were subsequently transferred by Kalypsys pintool. For primary screens, the MIPE collection was tested at 11-point dilutions (final concentrations range from 0.78 nM to 46 µM) and the NPC collection at 8-point dilutions (final concentrations range from 0.59 nM to 46 µM). Compounds tested in follow-up screens were assayed at 11-point dilutions. Cells were incubated for 48 hours, followed by addition of 3 µL of CellTiter-Glo (Promega). After a 15 min incubation at room temperature, samples were analyzed for luminescence intensity using a ViewLux High-throughput CCD imager equipped with clear filters.
# Potency means the concentration at half of the fitted maximal effect.
row,Structure (SMILES),Potency
1,Nc1nc(OCc2ccccc2)c2[nH]cnc2n1,inactive
2,CC(=O)O[C@H]1C(=O)[C@@]2(C)C([C@H](OC(=O)c3ccccc3)[C@]3(O)C[C@H](OC(=O)[C@H](O)[C@@H](NC(=O)c4ccccc4)c4ccccc4)C(C)=C1C3(C)C)[C@]1(OC(C)=O)CO[C@@H]1C[C@@H]2O (some centres not stated),inactive
3,Cc1nc(Nc2ncc(C(=O)Nc3c(C)cccc3Cl)s2)cc(N2CCN(CCO)CC2)n1,0.414 µM (active)
4,O=C(CCc1ccc(O)cc1)c1c(O)cc(O)cc1O,inactive
5,CCCCc1ccc2nc(NC(=O)OC)[nH]c2c1,9.27 µM (active)
6,CC(C)C[C@H](NC(=O)[C@H](Cc1ccccc1)NC(=O)c1cnccn1)B(O)O,0.233 µM (active)
7,CCN(CC)C(=S)SSC(=S)N(CC)CC,inactive
8,CCN(CCO)CCCC(C)Nc1ccnc2cc(Cl)ccc12 (configuration not stated),inactive
9,CC1(C)C(=O)N(CCN2CCC(C(=O)c3ccc(F)cc3)CC2)c2ccccc21,inactive
10,Nc1ccn([C@@H]2O[C@H](CO)[C@@H](O)C2O)c(=O)n1 (some centres not stated),inactive
11,Cc1ccc(NC(=O)c2ccc(CN3CCN(C)CC3)cc2)cc1Nc1nccc(-c2cccnc2)n1,inactive
12,Nc1ncn([C@H]2C[C@H](O)[C@@H](CO)O2)c(=O)n1,inactive
13,O=C1c2c(O)cc(O)cc2OC(c2ccc(O)c(O)c2)C1O (configuration not stated),inactive
14,CC(S)C(=O)NCC(=O)O (configuration not stated),10.4 µM (active)
15,CCOc1cc(CC(=O)N[C@@H](CC(C)C)c2ccccc2N2CCCCC2)ccc1C(=O)O,inactive
16,Cc1cc(C2CCCCC2)n(O)c(=O)c1,8.27 µM (active)
17,CS(=O)(=O)OCCCCOS(C)(=O)=O,inactive
18,Nc1nc(Cl)nc2c1ncn2[C@H]1C[C@H](O)[C@@H](CO)O1,inactive
19,CN(C)c1ccc2nc3ccc(=[N+](C)C)cc-3sc2c1,1.17 µM (active)
20,CCN(CC)CCOc1ccc(Nc2ncc3cc(-c4c(Cl)cccc4Cl)c(=O)n(C)c3n2)cc1,7.37 µM (active)
21,Oc1ccc(-c2nc(-c3ccc(F)cc3)c(-c3ccncc3)[nH]2)cc1,14.7 µM (active)
22,Clc1ccc(C(Cn2ccnc2)OCc2ccsc2Cl)c(Cl)c1 (configuration not stated),inactive
